# From PubChem BioAssay
# Rhodamine fluor = qHTS Assay for Spectroscopic Profiling in Rhodamine Spectral Region; Rhodamine-region fluorescence, 547/598 nm, Tris buffer; hits give high values; AID 594, 2007; max dye-equivalent concentration, M; hit rate 0.05% among 59,000; in the data active = max dye-equivalent concentration above about 11 nM; inconclusive = between about 1.1 nM and that limit
#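 A six-point rhodamine series on each plate calibrates the signal. Compounds sit in 100 mM Tris (pH 8.0) for 15 min at ambient temperature before imaging through 547 nm/598 nm filters.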
# Resorufin autofl = qHTS Assay for Spectroscopic Profiling in Resorufin Spectral Region; Compound fluorescence, resorufin region 547/598 nm, buffer; hits give high values; max dye-equivalent concentration, M; hit rate 0.04% among 59,000; AID 588, 2007
#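 Dye-equivalent concentration values derive from comparing each well's 547/598 nm fluorescence against resorufin standards included on every plate. Incubation was 15 min at room temperature in 100 mM Tris, pH 8.0.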
# A488 fluor = qHTS Assay for Spectroscopic Profiling in A488 Spectral Region; compound autofluorescence, A488 spectral region, dye equivalency; Compound Type: qHTS ECL - MLSMR; max dye equivalency, M; hit rate 0.1% among 59,000; AID 591, 2007
#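 Readout is A488 dye-equivalent concentration, calibrated by a per-plate six-point Alexa 488 series. Compounds in 100 mM Tris buffer pH 8.0 were incubated 15 min at room temperature. Plates were imaged using 480 nm excitation/540 nm emission filters.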
# Fluorescein fluor = qHTS Assay for Spectroscopic Profiling in Fluorescein Spectral Region; Compound autofluorescence, 480/540 nm, fluorescein-equivalent; hits give high values; max fluorescein-equivalent concentration, M; hit rate 0.91% among 59,000; in the data active = max fluorescein-equivalent concentration above about 10 nM; inconclusive = between about 1.1 nM and that limit
#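 Read-out is intrinsic compound fluorescence at 480/540 nm (excitation/emission), expressed as dye-equivalent concentration using a fluorescein standard series run on every plate. Compounds sat 15 min at room temperature in 100 mM Tris, pH 8.0.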
# Texas Red fluor = qHTS Assay for Spectroscopic Profiling in Texas Red Spectral Region | Compound fluorescence, Texas Red channel, 547/618 nm; hits give high values | max dye-equivalent concentration, M | hit rate 0.06% among 59,000 | AID 587, 2007; in the data active = max dye-equivalent concentration above about 10 nM; inconclusive = between about 1.1 nM and that limit
#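 Texas Red-region profiling: compounds in 100 mM Tris pH 8.0 were read at 547/618 nm after 15 min at room temperature. Intensities were normalized against a six-point Texas Red standard series to give dye-equivalent concentration.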
# A647 autofl = qHTS Assay for Spectroscopic Profiling in A647 Spectral Region; Compound fluorescence, A647 channel (570/671 nm), Tris buffer; max dye-equivalent concentration, M; 59,000 tested, under 10 active; AID 592, 2007;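 also: values scaled relative to a standard on each plate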
#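 Tris 100 mM pH 8.0; cpd + A647 stds pin-transferred; 15 min RT; CCD imager, ex 570/em 671. Output = A647-equivalent conc. per cpd conc.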
# Numbers without * were called inactive; i = inactive; ? = inconclusive; ! = not confirmed by another sample. An excerpt weighted towards active compounds, which were near 0.95% of everything screened. Unless noted, no rule for the calls is given here.
SMILES,Rhodamine fluor,Resorufin autofl,A488 fluor,Fluorescein fluor,Texas Red fluor,A647 autofl
Cc1c(-n2cc(C(=O)c3ccccc3O)cc(C#N)c2=O)c(=O)n(-c2ccccc2)n1C,i,i,?,3.7e-08M*,i,2.3e-08
CNC(=O)[C@@H]1O[C@@H](n2cnc3c(N)ncnc32)[C@@H](O)[C@H]1O,i,i,i,?,?,4.1e-09
COc1ccccc1/C=c1\sc2nc(-c3cccs3)nn2c1=O,i,i,i,i,i,1e-09
Cc1ccc(-n2c3c(cc(C(=O)NC4CCSC4=O)c2=O)C(=O)CCC3)cc1 (stereo not given),i,i,i,1.1e-08M*,i,1.7e-09
COc1cc(C2C3CN(C)CC=C3C(C#N)=C(N)C2(C#N)C#N)ccc1OC(C)C (stereo not given),i,i,?,3.6e-08M*,i,8.6e-09
Cc1nnc2sc(-c3ccc(NC(=O)c4ccc(-c5ccc(Cl)cc5Cl)o4)cc3)nn12,?,?,i,1.2e-08M*,?,2.8e-08
N#Cc1c(/N=C/c2ccco2)sc2c1CCCCC2,i,i,i,i,i,1e-09
C=CCn1c(=O)/c(=C/c2ccc(O)cc2)s/c1=C(/C#N)c1nnc2n1CCCCC2,i,i,?,9.4e-08M*,i,1.7e-08
CCOC(=O)Nc1cc(C)ccc1OC,i,i,i,i,?,1.2e-08
C[C@@H]1C[C@H](OC(=O)[C@@H](O)c2ccccc2)CC(C)(C)N1C,i,i,i,?,i,1.3e-08
N#Cc1cccc(-c2nc3cnc(Nc4ccccc4)nc3n(C[C@H]3CCCO3)c2=O)c1,i,i,i,1.3e-08M*,i,1.8e-09
O=C1c2cccnc2C(=O)N1Cc1ccc(F)cc1,i,i,?,8.2e-08M*,i,1e-09
O=C1N=C(O)CN1/N=C\c1ccc(-c2ccc([N+](=O)[O-])cc2)o1,i,i,?,4.2e-08M*!,?,1e-09
c1ccc2c(c1)CCC[C@H]2C1=NCCN1,i,i,i,?,?,5.7e-09
Cc1csc(NC(=O)c2sc3nc(-c4cccs4)ccc3c2N)n1,i,i,i,1.4e-08M*,i,1e-09
O=C(NC1=NCCS1)C1Cc2ccccc2CN1C(=O)c1ccccc1 (stereo not given),i,i,i,i,?,7e-09
COc1ccc(-c2ccc(-c3noc(-c4ccccc4C)n3)c(OC)n2)cc1,i,i,i,1.2e-08M*,?,1e-09
Cn1nc(-c2ccccc2)c2nc3ccccc3nc21,i,i,2.7e-08M*,4.5e-07M*,i,3.6e-08
Cc1nccn1-c1c2c(c(C#N)c3nc4ccccc4n13)CCCC2,i,i,i,1.4e-08M*,?,2.1e-08
O=c1[nH]c(=O)n([C@H]2C[C@H](O)[C@H](CO)O2)cc1/C=C\Br,i,i,i,i,?,1e-09
CC[C@H](C(=O)c1cccs1)C(O)(C(F)(F)F)C(F)(F)F,i,i,i,i,?,4.8e-09
C[C@H]1CCCC=CC2C[C@H](OC(=O)CN(C)C)C[C@@H]2[C@@H](O)/C=C\C(=O)O1 (stereo not given in full),i,i,i,i,i,1.4e-08
Cc1cn([C@H]2C=C[C@H](CO)O2)c(=O)[nH]c1=O,i,i,i,?,?,4.6e-09
COC(=O)c1ccc2c(c1)NC(=O)C(N1CCCC1)S2 (stereo not given),i,i,i,?,i,3.5e-08
CCN1C(=O)/C(=C/N2CCc3ccccc32)SC1=S,i,i,1.3e-08M*,2.2e-07M*,i,1.3e-08
Cc1ccc(S(=O)(=O)O[C@H]2C[C@@H](C(C)(C)C)CC[C@@H]2c2ccccc2)cc1,i,i,i,i,?,3.6e-09
COCCn1c(=O)c(-c2cccc(C#N)c2)nc2cnc(Nc3ccccc3)nc21,i,i,i,?,i,1.9e-08
COc1ccc2c(c1)c1c(C)c3cnccc3c(C)c1n2CCCN,i,i,i,i,i,1e-09
